This note sets out measurements from PubChem BioAssay (EPA / NIEHS).

Activity calls are given as the source filed them. Rule for the calls: active = hit-call score of the fitted dose curve at least 0.9, where 1 is the maximum; inconclusive = response in the unintended direction; inactive = score below 0.9. Peptide text beside a SMILES is read from it.

Chain of Estrogen receptor (Homo sapiens) (P03372 whole entry, looked up, the tested form may be a part): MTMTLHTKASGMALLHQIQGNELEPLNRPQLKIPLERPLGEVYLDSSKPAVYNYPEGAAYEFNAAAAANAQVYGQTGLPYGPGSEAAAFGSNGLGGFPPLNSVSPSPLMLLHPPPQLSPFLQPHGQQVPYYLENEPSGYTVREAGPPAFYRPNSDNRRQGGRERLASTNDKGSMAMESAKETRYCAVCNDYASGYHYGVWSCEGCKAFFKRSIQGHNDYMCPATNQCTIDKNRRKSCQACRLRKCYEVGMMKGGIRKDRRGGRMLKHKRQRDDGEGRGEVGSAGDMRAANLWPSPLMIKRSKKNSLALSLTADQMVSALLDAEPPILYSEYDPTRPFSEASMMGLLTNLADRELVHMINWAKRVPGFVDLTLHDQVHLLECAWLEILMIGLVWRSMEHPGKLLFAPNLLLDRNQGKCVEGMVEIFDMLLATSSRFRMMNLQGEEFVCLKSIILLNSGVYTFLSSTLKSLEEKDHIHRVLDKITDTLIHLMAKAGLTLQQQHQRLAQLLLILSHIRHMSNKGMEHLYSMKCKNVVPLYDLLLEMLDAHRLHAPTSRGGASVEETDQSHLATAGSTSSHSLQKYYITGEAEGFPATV

In this test the target is Estrogen receptor (Homo sapiens) (UniProt P03372). The test is described as follows: OT_ER_ERaERa_1440: Odyssey Thera (OT) 24-hour HEK293T Protein-Complementation Assay for Estrogen Receptor-alpha/-alpha Homodimer (AID 2283349).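 Note: hits raise fluorescence above DMSO for agonists and antagonists alike.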 Here is the method:
OT_ER_ERaERa_1440 is a cell-based assay that uses HEK293T, a human kidney cell line, with measurements taken at 24 hours after chemical dosing in a 384-well plate.OT_ER_ERaERa_1440 is one of one assay component(s) measured or calculated from the OT_ER_ERaERa_1440 assay. It is designed to make measurements of protein fragment complementation, a form of binding reporter, as detected with fluorescence intensity signals by Protein-fragment Complementation technology.Data from the assay component OT_ER_ERaERa_1440 was analyzed into 1 assay endpoint. This assay endpoint, OT_ER_ERaERa_1440, was analyzed in the positive analysis fitting direction relative to DMSO as the negative control and baseline of activity. Using a type of binding reporter, measures of receptor for gain-of-signal activity can be used to understand the binding at the pathway-level as they relate to the gene ESR1. Furthermore, this assay endpoint can be referred to as a primary readout, because the performed assay has only produced 1 assay endpoint. To generalize the intended target to other relatable targets, this assay endpoint is annotated to the nuclear receptor intended target family, where the subfamily is steroidal.
Protein-fragment complementation assay, or PCA, is a method for the identification and quantification of protein-protein interactions. In the PCA, the proteins of interest ("bait" and "prey") are each covalently linked to fragments of a third protein (e.g. DHFR, which acts as a "reporter"). Interaction between the bait and the prey proteins brings the fragments of the reporter protein in close proximity to allow them to form a functional reporter protein whose activity can be measured. The OT ER alpha / ER alpha assay is a homodimer PCA of the ligand binding domain (amino acids 310-547) of human ER alpha stably expressed in HEK293T cells. […] Fluorescent signal in the basal state of the assay is very low and is primarily punctuate and cytoplasmic. Modulation of this assay is quantified as an increase in mean fluorescence intensity in the nucleus (for agonists) or in the nucleus and cytoplasm (antagonists) relative to vehicle controls, and can be quantified on a high content imaging device or a laser scanning cytometer. The latter instrument is favored for this assay because of the rapid mode of data acquisition, the ability to acquire data from the entire cell population in a well (as opposed to a fraction of the well on the high content devices) and the larger dynamic range typically achieved with this instrument. To assess sensitivity of the ER alpha/ER alpha LBD assay to ligand, cells were treated with the ER agonist 17 beta-estradiol (E2) in 10-point concentration- response format for 24 hours and monitored response on a laser scanning plate cytometer (Acumen eX3; TTP Lab Tech).
Regarding `N#Cc1ccc(C(c2ccc(C#N)cc2)n2cncn2)cc1`, the call was inactive.
`O=C(Oc1ccccc1)c1ccccc1O`: the compound was classed as inactive.
In the case of `CCc1occc(=O)c1O`, the compound was classed as inactive.
Turning to `Cc1ccc(C)c(OCCCC(C)(C)C(=O)O)c1`, the result was inactive.
Same read-out and setting: to `CCCC=C(C=O)CC` belongs “inactive”; to `CCCCCCC=O`, “inactive”; to `C1CNCCN1`, “inactive”.
Still for that read-out and setting: as for `CCCCC/C=C\C/C=C\CCCCCCCC(=O)O`, the entry is “inactive”.
What is called AC50 is the concentration at which the activity in the assay is half-maximal. Regarding `O=C(OCc1ccccc1)c1ccc(O)cc1`, the concentration at half-maximal activity (AC50) was 37.3 µM (active).
For the compound `CCCCC(CC)COC(=O)/C=C/c1ccc(OC)cc1` (stereo not given), the call was inactive.
The same measure, in the same setting: as for `CC(C)=CCCC(C)=CC#N`, the entry is “inactive”.
As for `CCCCOCCOC(=O)COc1ccc(Cl)cc1Cl`, the outcome was inactive.
Regarding `CCCCCC(=O)OCC`, the result was inactive.
On to `CCCCNS(=O)(=O)c1ccc(C)cc1`, for which the compound was called inactive.
In the case of `O=S(=O)(O)c1ccc(N=Nc2c(O)ccc3ccccc23)cc1`, the compound was classed as inactive.
Turning to `CCCCCCOC(=O)CCCCC(=O)OCCCCCC`, the compound was classed as inactive.
In the case of `C[Si]1(C)O[Si](C)(C)O[Si](C)(C)O[Si](C)(C)O[Si](C)(C)O1`, the AC50 is 50 µM (active).
Take `COC(=O)[C@H](Cc1ccccc1)NC(=O)[C@@H](N)CC(=O)O` (H-Asp-Phe-OMe): the compound was classed as inactive.
On to `CN(C)Cc1cc(CN(C)C)c(O)c(CN(C)C)c1`, for which the result was inactive.
Still for that read-out and setting: as for `Nc1ccc(C(=O)O)cc1`, the entry is “inactive”; as for `CC1=CCC2CC1C2(C)C` (stereo not given), “inactive”.
As to `NC(=O)Nc1ccccc1`, the outcome was inactive.
For `CC(C)COC(=O)CC(C(=O)OCC(C)C)S(=O)(=O)O` (stereo not given), the compound was called inactive.
For `Oc1ccccc1Cc1ccccc1O`, the result was inactive.
Turning to `CCCCCCCO`, the result was inactive.
`C=C[Si](OCCOC)(OCCOC)OCCOC`: the compound was called inactive.
Still for that read-out and setting: to `CC1=NN(c2ccc(S(=O)(=O)O)cc2)C(=O)C1N=Nc1ccccc1` (stereo not given) belongs “inactive”.
In the case of `CC(=O)OCc1ccccc1`, the outcome was inactive.
For `CC1(C)[C@@H]2CC[C@@]1(C)C(=O)C2`, the compound was called inactive.
As to `O=C(O)/C=C/c1ccccc1`, the AC50 was 34.2 µM (active).
With `Fc1ccc(Br)cc1`, the compound was called inactive.
Turning to `COc1cc(O)c(C(=O)c2ccccc2)cc1S(=O)(=O)O`, the compound was called inactive.
As for `CCCCNS(=O)(=O)c1ccccc1`, the call was inactive.
As for `C=C1C[C@H]2[C@@H]3C=C(C)C4=CC(=O)CC[C@]4(C)[C@H]3CC[C@]2(C)[C@@]1(OC(C)=O)C(C)=O`, the call was inactive.
On to `CCCCCCCCCC(C)=O`, for which the compound was called inactive.
With `CCCCCCO`, the compound was classed as inactive.
On the same count and under the same terms, to `CCC1COC(=O)O1` (stereo not given) belongs “inactive”; to `CN(C)c1ccc2nc3ccc(=[N+](C)C)cc-3sc2c1`, “inactive”.
On to `CC(C)(c1ccccc1)c1ccc(Nc2ccc(C(C)(C)c3ccccc3)cc2)cc1`, for which the outcome was inactive.
For `N#Cc1ccc(C2CCCc3cncn32)cc1` (stereo not given), the compound was called inactive.
